# Most compounds without a hit are left out; they make up all but 5.7% or so of the library.
# hgDAF-12 ag = agonists of H. glycines DAF-12 nuclear receptor; HEK293 GAL4-hgDAF12 UAS-luciferase reporter, agonist luminescence; normalized to butyrate control; activation, % at 6.8 µM; 1.8% of 370,000 active; AID 687014;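 active = activation above a cutoff set at the mean of all screened compounds plus 3 SD, cut at about 10% in these data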;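 note: 0% = DMSO wells and 100% = sodium butyrate wells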
# ssDAF-12 act = activators of S. stercoralis DAF-12 nuclear receptor; activation, % at 6.8 µM; HEK293 ssDAF-12/GRIP1 lit1-tk-luc reporter, luminescence; % of 3 µM dafachronic acid response; 1% of 370,000 active;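 active = activation above the mean over all tested compounds plus 3 SD, cut at about 0.9% in these data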;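 note: 0% = DMSO-only wells and 100% = 3 µM delta7-dafachronic acid wells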
# hcDAF12 agonist = H. contortus DAF-12 activation, primary screen | activation, % at 6.8 µM | HEK293 hcDAF-12 lit1-tk-luc reporter, luminescence; 0% DMSO, 100% Δ7-dafachronic acid | AID 652067 | 1.4% of 370,000 active;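 active = activation above the mean of all tested compounds plus 3 SD, cut at about 5.5% in these data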;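 note: 100% = response to 3 µM Δ7-dafachronic acid high control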
# AHR act = activators of human aryl hydrocarbon receptor; activation, % at 5 µM; AID 2796; AHR-responsive luciferase reporter cells, luminescence; 2.5% of 320,000 active; P35869; in the data active = activation above about 47%;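 note: 0% = vehicle wells and 100% = reference agonist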
# DAX1 inh-1 = blocks DAX1 repression of SF-1 activated StAR promoter | 1.1% of 370,000 active | HEK293T StAR-luciferase reporter, SF-1/DAX-1 repression relief | inhibition, % at 6.8 µM | AID 652010;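 active = inhibition above the mean over all tested compounds plus 3 SD, cut at about 3.6% in these data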;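 note: 0% = DAX-1 cells with DMSO and 100% = cells lacking DAX-1 with DMSO; higher inhibition means more luminescence from relief of DAX-1 repression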
# DAX1 inh-2 = inhibits human nuclear receptor DAX1. 0.99% of 340,000 active. inhibition, % at 6.75 µM. HEK293 Gal4-DAX1 luciferase reporter, luminescence;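 active = inhibition above the mean over all tested compounds plus 3 SD, cut at about 4.2% in these data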;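 note: 0% = DAX1-transfected cells with DMSO and 100% = empty-vector control cells with DMSO; inhibition shows as a rise in luminescence from relieved DAX1 repression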
# Target sequence (P51843 207-470 limits assumed): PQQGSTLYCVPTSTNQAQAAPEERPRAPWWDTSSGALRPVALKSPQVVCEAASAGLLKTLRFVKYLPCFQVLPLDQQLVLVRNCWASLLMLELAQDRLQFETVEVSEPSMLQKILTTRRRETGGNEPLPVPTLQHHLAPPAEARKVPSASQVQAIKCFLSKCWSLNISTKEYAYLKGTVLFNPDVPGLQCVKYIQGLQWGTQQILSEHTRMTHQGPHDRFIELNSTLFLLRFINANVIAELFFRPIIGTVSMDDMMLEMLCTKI
# The depositor's hits bear a star; / = no result given.
SMILES,hgDAF-12 ag,ssDAF-12 act,hcDAF12 agonist,AHR act,DAX1 inh-1,DAX1 inh-2
COc1ccc(NC(=O)CSCC(=O)NCc2ccco2)cc1,-2,-1,-1,0,4.3*,3
Cc1ccnc(NC(=O)CCNC(=O)c2ccc(Br)cc2)c1,4,0,1,/,2,-1
Cn1c(CNc2nc3ccccc3n2C)nc2ccccc21,11*,0,3,49*,2,0
COc1ccc(Cl)cc1N(CC(=O)Nc1ccc2c(c1)OCO2)S(C)(=O)=O,3,-1,-1,76*,-1,1
COc1ccc(NC(=O)C/C(C)=N/NC(=O)c2ccccn2)c(OC)c1,12*,0,4,5,3,1
CCN(CC)CCn1c2c(c(SCC(=O)Nc3cccc4ccccc34)nc1=O)CCCC2,-2,-1,1,3,3,-1
Cc1ccnc2nc(C(=O)Nc3nc4ccccc4s3)nn12,13*,1.0*,6.3*,26,4.3*,2
Cc1ccc(-c2cn(-c3ccccc3F)c(=S)[nH]2)cc1,11*,1,3,37,1,4.4*
CCOC(=O)Cc1csc(NC(=O)c2sc3nc4c(C)cc(C)cc4cc3c2N)n1,5,0,0,13,0,0
CCOc1ccc(NC(=O)CSc2nccn2Cc2ccco2)cc1,6,-1,2,4,-2,1
O=C(Nc1ccon1)c1sc2cc(F)ccc2c1Cl,5,0,4,8,1,4
CCC(c1nnc(SCC(=O)NCCc2ccc(OC)c(OC)c2)n1Cc1ccccc1)N(C)C (stereo not drawn),-1,1.2*,0,0,0,3
COc1ccccc1C(=O)NC(=S)N1CCCc2ccccc21,-2,-1,2,24,-1,2
COCC(=O)Nc1ccc(S(=O)(=O)Nc2nccs2)cc1,0,-1,1,-1,0,4.4*
COc1ccc(NC(=S)Nc2ccc(N)c([N+](=O)[O-])c2)cc1,4,-1,4,62*,0,2
Cc1ccc(S(=O)(=O)NC2c3cccc4cccc(c34)C2Sc2nc(C)cc(C)n2)cc1 (stereo not drawn),-1,1.4*,0,21,0,-2
Cc1cc(O)cc(O)c1/C=N/NC(=O)c1ccc2c(c1)OCCO2,-5,-2,-1,/,-5,-1
O=C(CCCN1C(=O)CCC1=O)Nc1ccc2c(c1)OCO2,0,-1,0,31,0,0
Cc1ccc(NC(=O)c2ccc(Cn3cc(Br)cn3)o2)cc1,0,-1,-3,60*,-2,-2
COc1ccc(NC(=S)N/N=C/c2ccc(F)c(F)c2)cc1,4,-2,-1,114*,-1,-1
COc1ccc2c(C)cc(=O)[nH]c2c1,-1,-1,0,-2,0,-1
Clc1ccccc1Nc1nc(NCC2CC2)nc2ccsc12,-5,-2,-1,/,-2,/
Nc1ccc(Cc2ccc([N+](=O)[O-])cc2)cc1,0,-1,2,/,-1,5.2*
Cc1ccc(NC(=O)/C=C/c2ccco2)cc1S(=O)(=O)N1CCCCCC1,-2,-2,-3,5,-2,-5
CC1CCN(C(=O)c2cc3ccccc3c(=O)o2)CC1,6,-1,1,4,0,4
SMILES,hgDAF-12 ag,ssDAF-12 act,hcDAF12 agonist,AHR act,DAX1 inh-1,DAX1 inh-2
CCCOCc1ccc(O)c2ncccc12,12*,-1,1,5,0,1
CCCNC(=O)C[C@H]1CC[C@@H]2[C@H](COC[C@@H](O)CN2C(=O)c2ccccn2)O1,-2,-1,1,/,-1,/
COc1ccccc1NC(=O)c1cccnc1,3,-1,0,68*,0,-1
O=C(CC(C(=O)O)c1ccc(Cl)cc1Cl)c1ccc(Cl)cc1 (stereo not drawn),0,-1,5.9*,0,0,1
CCC(CO)NCc1ccccc1OC(C)C (stereo not drawn),-1,-1,0,3,-1,5.0*
Cn1ccnc1SCC(=O)Nc1nc2c(F)c(F)c(F)cc2s1,0,-1,0,22,0,0
COCCC(=O)N1CCC(Oc2ccc(C(=O)N3CCCC(COC)C3)cc2)CC1 (stereo not drawn),-2,-1,0,/,-1,1
